From PubChem BioAssay (EPA / NIEHS)
The source made the active and inactive calls. The calls were made as follows: active = hit-call score of the fitted dose curve at least 0.9, where 1 is the maximum; inactive = score below 0.9.

The compounds below were run on Tissue plasminogen activator (tPA), PLAT (gene 5327) (assay: BSK_BF4T_tPA: BioMAP Diversity Plus: BF4T Assay for Tissue plasminogen activator (tPA) Biomarker Activity (AID 2284272)). Conditions: primary human bronchial epithelial cells with fibroblasts.
Experimental: BSK_BF4T is a cell-based, multiplexed-readout assay that uses bronchial epithelial cells and dermal fibroblasts, a human vascular primary cell, with measurements taken at 24 hours after chemical dosing in a microplate: 96-well plate.BSK_BF4T_tPA is an assay component measured in the BSK_BF4T assay. It measures tPA antibody related to regulation of gene expression using ELISA technology.Data from the assay component BSK_BF4T_tPA was analyzed at the endpoint, BSK_BF4T_tPA, in the positive analysis fitting direction relative to DMSO as the negative control and baseline of activity. Using a type of binding reporter, gain or loss-of-signal activity can be used to understand protein changes. To generalize the intended target to other relatable targets, this assay endpoint is annotated to the 'protease' intended target family, where the subfamily is 'serine protease'.
The levels of cell surface (or secreted, indicated by the prefix "s") biomarker endpoints were measured by ELISA. Overt cytotoxicity to cells in confluent adherent cultures (all systems other than the BT system) was assessed by measuring total protein levels using sulforhodamine B (SRB) staining in parallel cultures at the time of biomarker measurements, indicated as SRB endpoints. For proliferation assays for adherent cell types, individual cell types are cultured at sub-confluence and relative cell numbers quantified by SRB staining at time points optimized for each system (48 h: 3C and CASM3C systems; 72 h: BT and HDF3CGF systems; 96 h: SAg system). SRB was performed by staining cells with 0.1% SRB after fixation with 10% TCA and reading wells at 560 nm.Viability and proliferation of PBMC (T cells) was quantified by Alamar Blue reduction for the SAg and BT systems. For PBMC viability (referred to as PBMC Cytotoxicity within the assay endpoint names), cells were plated (75,000/well in a 96-well plate) and then chemical samples added for 1 h before addition of activators, SEB and TSST-1 (20 ng/mL final concentration each). Cells were incubated for 90 h. Then, Alamar Blue (20 uL/well) (Invitrogen, Cat DAL1100) was added for 6 h, and the plates were read with a fluorescence microplate reader at 546/580 nm (excitation/emission). For PBMC proliferation, cells were plated and activated as above but incubated for only 16 h prior to addition of Alamar Blue. Plates were read after 6 h.

Structure (SMILES)	outcome
C[Si](C)(C)C(F)(F)C(F)(F)C(F)(F)F	inactive
FC(F)(F)COC(OCC(F)(F)F)OCC(F)(F)F	inactive
FC(F)=C(F)C(F)(F)C(F)(F)C(F)(F)C(F)(F)C(F)(F)C(F)(F)F	inactive
O=C(Cl)C(F)(F)C(F)(F)C(F)(F)C(=O)Cl	inactive
OCCC(F)(F)C(F)(F)C(F)(F)C(F)(F)F	inactive
FC(F)C(F)(F)COCC1CO1 (stereo not given)	inactive
OC(O)(C(F)C(O)(O)C(F)(F)F)C(F)(F)F	inactive
NCC(F)(F)C(F)(F)C(F)(F)C(F)(F)F	inactive
FC(F)(F)C(F)(F)C(F)(F)C(F)(F)C(F)(F)C(F)(F)I	inactive
O=S(=O)(O)CCC(F)(F)C(F)(F)C(F)(F)C(F)(F)C(F)(F)C(F)(F)F	inactive
